# Laboratory results: PubChem BioAssay (Tox21)
# Values joined by “and” are separate entries in the source; they are usually repeats but may differ in a detail not shown here. Equal values may be shown once. Where a structure was tested more than once in an assay, its records may differ in their call. Active and inactive are the calls of the source. A call without a number means that no potency is given here. Unless noted, the call rests on the fitted dose curve; in most records, active means well fitted curve in the direction sought with a large enough effect in the repeat runs; inconclusive means weak or mixed curves; inactive means no such curve, though single readings can be large; an effect the other way counts as inactive or inconclusive.
# Assays:
# [1] = qHTS assay to identify small molecule antagonists of the thyroid receptor (TR) signaling pathway - cell viability counter screen (AID 743064); further: nearly all actives have a fitted effect of over 50% in size; further: potency means the concentration at half of the fitted maximal effect
# Method in brief: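 In-well cytotoxicity read by CellTiter-Fluor (30 min, 37 C) following 23.5 h exposure of GH3 cells bearing a TRE-luciferase sensor. Compounds were added alongside 1 nM (final) T3 to drive TR transactivation.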
# [2] = qHTS assay to identify small molecule antagonists of the thyroid receptor (TR) signaling pathway (AID 743065); further: nearly all actives have a fitted effect of over 55% in size; further: potency means the concentration at half of the fitted maximal effect
# Method in brief: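 GH3.TRE-Luc rat pituitary cells carrying two TR response elements driving luciferase were plated for 4 h, given compound plus 1 nM T3 (final), and incubated 23.5 h at 37 C. ONE-Glo luminescence measured reporter inhibition; CellTiter-Fluor fluorescence tracked cytotoxicity.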
# [3] = test system: thyroid hormone receptor (rat, GH3 cells); assay: qHTS assay to identify small molecule agonists of the thyroid receptor (TR) signaling pathway (AID 743066; calls by dose curve)
# [4] = qHTS assay to identify small molecule antagonists of the estrogen receptor alpha (ER-alpha) signaling pathway - cell viability counter screen (AID 743074; calls by dose curve;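 further: HEK293 cells carrying ER-alpha-UAS-bla reporter stimulated with 17beta-estradiol; nearly all actives have a fitted effect of over 45% in size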; further: potency means the concentration at half of the fitted maximal effect)
# [5] = qHTS assay to identify small molecule antagonists of the estrogen receptor alpha (ER-alpha) signaling pathway using the BG1 cell line - cell viability counter screen (AID 743081);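 further: compound given together with 17beta-estradiol as the ER stimulus; nearly all actives have a fitted effect of over 45% in size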
# Aromatase (Homo sapiens) = Aromatase (Homo sapiens) (UniProt P11511); assay: qHTS assay to identify aromatase inhibitors (AID 743083); further: nearly all actives have a fitted effect of over 55% in size; further: potency means the concentration at half of the fitted maximal effect
# Sequence of Aromatase (Homo sapiens) (P11511 whole entry, looked up): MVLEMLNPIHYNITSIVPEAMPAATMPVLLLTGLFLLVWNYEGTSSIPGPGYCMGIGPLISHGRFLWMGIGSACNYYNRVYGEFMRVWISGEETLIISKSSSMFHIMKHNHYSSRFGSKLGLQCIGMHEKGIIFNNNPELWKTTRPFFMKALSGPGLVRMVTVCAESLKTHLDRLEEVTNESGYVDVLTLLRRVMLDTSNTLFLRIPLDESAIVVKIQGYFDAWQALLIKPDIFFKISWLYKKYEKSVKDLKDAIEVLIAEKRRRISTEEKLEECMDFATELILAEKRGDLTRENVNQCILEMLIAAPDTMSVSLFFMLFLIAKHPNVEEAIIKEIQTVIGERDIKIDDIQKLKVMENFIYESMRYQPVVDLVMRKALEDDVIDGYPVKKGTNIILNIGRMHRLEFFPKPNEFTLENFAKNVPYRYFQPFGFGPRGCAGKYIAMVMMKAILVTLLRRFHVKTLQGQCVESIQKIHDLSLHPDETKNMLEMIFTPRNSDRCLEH
# [6] = qHTS assay to identify aromatase inhibitors - cell viability counter screen (AID 743084);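 further: cells stimulated with testosterone during compound exposure; nearly all actives have a fitted effect of over 55% in size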; further: potency means the concentration at half of the fitted maximal effect
# [7] = qHTS assay to identify small molecule that activate the aryl hydrocarbon receptor (AhR) signaling pathway - cell viability counter screen (AID 743086); further: nearly all actives have a fitted effect of over 45% in size; further: potency means the concentration at half of the fitted maximal effect
# Method in brief: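 HepG2-AhR-luc (HG2L7.5c1) cells, 4000/well, were preincubated 5 h at 37C, exposed to compound in qHTS format for 24 hr at 37C, then given CellTiter-Fluor for 30 min; viability was read as fluorescence in the reporter wells.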
# [8] = target: Peroxisome proliferator-activated receptor gamma (Homo sapiens) (UniProt P37231); assay: qHTS assay to identify small molecule agonists of the peroxisome proliferator-activated receptor gamma (PPARg) signaling pathway (AID 743094; active means well fitted activation curve with a large enough effect in the signal ratio in the repeat runs, not every such curve was filed as active; inconclusive means weak or mixed curves, or effect the other way; inactive means no such curve, though single readings can be large or run the other way; the % refers to the signal ratio)
# Sequence of Peroxisome proliferator-activated receptor gamma (Homo sapiens) (P37231 whole entry, looked up): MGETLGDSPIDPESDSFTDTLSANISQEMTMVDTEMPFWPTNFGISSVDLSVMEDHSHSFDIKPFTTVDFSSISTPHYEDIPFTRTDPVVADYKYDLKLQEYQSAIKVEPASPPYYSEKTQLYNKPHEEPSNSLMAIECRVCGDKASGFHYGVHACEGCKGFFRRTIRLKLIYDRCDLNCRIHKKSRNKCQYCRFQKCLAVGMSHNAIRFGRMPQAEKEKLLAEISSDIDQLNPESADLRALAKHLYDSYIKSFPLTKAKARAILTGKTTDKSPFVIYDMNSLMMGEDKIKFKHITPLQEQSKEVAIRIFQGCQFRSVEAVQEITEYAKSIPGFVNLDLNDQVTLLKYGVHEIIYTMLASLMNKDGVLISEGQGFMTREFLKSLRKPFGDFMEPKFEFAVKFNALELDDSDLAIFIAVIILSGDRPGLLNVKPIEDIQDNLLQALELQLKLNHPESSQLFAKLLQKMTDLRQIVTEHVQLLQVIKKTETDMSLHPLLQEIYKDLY
# Method in brief: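 Quantitative HTS agonist mode: stable HEK293H line with UAS-beta-lactamase reporter under PPARg control, 17 h compound exposure at 37C, fluorescence after 1 h FRET substrate loading at room temperature.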
# [9] = qHTS assay to identify small molecule antagonists of the peroxisome proliferator-activated receptor gamma (PPARg) signaling pathway - cell viability counter screen (AID 743194); settings: Potency: co-treated with 50 nM rosiglitazone unless noted; further: nearly all actives have a fitted effect of over 55% in size; further: potency means the concentration at half of the fitted maximal effect
# Method in brief: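 PPARg-UAS-bla HEK293H cells were plated, rested 5 h at 37 C, then treated with compounds plus rosiglitazone (50 nM final) for 17 h at 37 C; viability was then read by CellTiter-Glo luminescence after 30 min at room temperature.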
# [10] = qHTS assay for small molecule agonists of the antioxidant response element (ARE) signaling pathway - cell viability counter screen (AID 743203; calls by dose curve; further: nearly all actives have a fitted effect of over 55% in size; further: potency means the concentration at half of the fitted maximal effect)
# Method in brief: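 Seeded at 2,000 cells/well, ARE-bla HepG2 cells were incubated 5 hrs before compound addition. After 16 hrs of treatment at 37C with 5% CO2, CellTiter-Glo reagent was added and luminescence read 30 min later.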
# [11] = qHTS assay for small molecule activators of the heat shock response signaling pathway - cell viability counter screen (AID 743209); further: nearly all actives have a fitted effect of over 50% in size; further: potency means the concentration at half of the fitted maximal effect
# Method in brief: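 First, HSE-bla HeLa cells were seeded at 1500 cells/well and kept overnight at 37 C. Next, compounds were pinned in and incubated 5 h. After the FRET substrate step, CellTiter-Glo was added and luminescence read 30 min later.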
# [12] = target: Estrogen receptor (Homo sapiens) (UniProt P03372); assay: qHTS assay to identify small molecule agonists of the estrogen receptor alpha (ER-alpha) signaling pathway (AID 743075; calls by dose curve;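 further: HEK293 GripTite cells with ER-alpha and UAS-driven beta-lactamase reporter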; further: potency means the concentration at half of the fitted maximal effect)
# Sequence of Estrogen receptor (Homo sapiens) (P03372 whole entry, looked up): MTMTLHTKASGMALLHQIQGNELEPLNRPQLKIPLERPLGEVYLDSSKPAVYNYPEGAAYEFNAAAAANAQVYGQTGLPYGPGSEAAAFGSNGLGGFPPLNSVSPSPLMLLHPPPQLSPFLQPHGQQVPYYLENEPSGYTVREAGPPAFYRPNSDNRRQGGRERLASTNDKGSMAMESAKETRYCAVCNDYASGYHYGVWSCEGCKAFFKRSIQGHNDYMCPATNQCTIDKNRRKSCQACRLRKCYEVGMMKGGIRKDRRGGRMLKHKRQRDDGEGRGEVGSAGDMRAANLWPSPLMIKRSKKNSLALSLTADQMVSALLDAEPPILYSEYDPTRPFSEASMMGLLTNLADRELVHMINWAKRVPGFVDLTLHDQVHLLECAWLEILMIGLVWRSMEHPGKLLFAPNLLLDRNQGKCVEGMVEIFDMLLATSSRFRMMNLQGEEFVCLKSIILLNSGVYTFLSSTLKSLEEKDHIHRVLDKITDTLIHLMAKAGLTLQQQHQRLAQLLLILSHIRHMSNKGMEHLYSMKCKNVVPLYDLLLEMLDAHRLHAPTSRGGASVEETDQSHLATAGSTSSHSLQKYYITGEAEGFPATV
# [13] = target: Aryl hydrocarbon receptor (Homo sapiens) (UniProt P35869); assay: qHTS assay to identify small molecule that activate the aryl hydrocarbon receptor (AhR) signaling pathway (AID 743085); further: nearly all actives have a fitted effect of over 15% in size; further: potency means the concentration at half of the fitted maximal effect;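 on activation: HG2L7.5c1 human HepG2 liver cells with stably integrated DRE-driven firefly reporter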
# Sequence of Aryl hydrocarbon receptor (Homo sapiens) (P35869 whole entry, looked up): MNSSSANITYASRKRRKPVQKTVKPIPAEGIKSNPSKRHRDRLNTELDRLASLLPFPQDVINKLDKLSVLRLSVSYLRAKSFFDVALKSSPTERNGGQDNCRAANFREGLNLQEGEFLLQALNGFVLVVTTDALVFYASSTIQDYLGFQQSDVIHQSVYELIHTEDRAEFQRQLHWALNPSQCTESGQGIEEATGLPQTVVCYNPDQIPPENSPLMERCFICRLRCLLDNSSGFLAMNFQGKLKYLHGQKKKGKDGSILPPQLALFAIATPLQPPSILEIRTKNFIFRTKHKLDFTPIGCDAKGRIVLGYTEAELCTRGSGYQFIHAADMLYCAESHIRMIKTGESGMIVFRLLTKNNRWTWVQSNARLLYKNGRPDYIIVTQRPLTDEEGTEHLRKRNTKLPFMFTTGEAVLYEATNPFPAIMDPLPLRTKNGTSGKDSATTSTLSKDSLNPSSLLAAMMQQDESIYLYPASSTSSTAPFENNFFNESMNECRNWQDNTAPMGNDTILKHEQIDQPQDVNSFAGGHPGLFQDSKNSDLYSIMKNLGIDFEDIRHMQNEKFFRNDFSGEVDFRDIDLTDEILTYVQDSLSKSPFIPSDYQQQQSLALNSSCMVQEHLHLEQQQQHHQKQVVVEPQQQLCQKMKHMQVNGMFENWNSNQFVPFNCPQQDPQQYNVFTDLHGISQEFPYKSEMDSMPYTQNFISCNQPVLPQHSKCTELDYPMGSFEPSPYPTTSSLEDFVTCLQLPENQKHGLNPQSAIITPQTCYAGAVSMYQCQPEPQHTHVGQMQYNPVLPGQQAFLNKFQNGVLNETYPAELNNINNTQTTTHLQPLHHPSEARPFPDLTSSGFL
# Method in brief: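 Luminescence (ONE-Glo) from a dioxin-responsive-element luciferase reporter in HG2L7.5c1 HepG2 cells after 24 hr compound exposure at 37C; viability measured by CellTiter-Fluor fluorescence beforehand.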
# [14] = target: Estrogen receptor (Homo sapiens) (UniProt P03372); assay: qHTS assay to identify small molecule agonists of the estrogen receptor alpha (ER-alpha) signaling pathway using the BG1 cell line (AID 743079); settings: BG1Luc4E2 cells, ERE-luciferase agonist, 22 h; activation: at 70.3 µM (top of the series); further: nearly all actives have a fitted effect of over 20% in size; further: potency means the concentration at half of the fitted maximal effect
# [15] = qHTS assay to identify small molecule antagonists of the estrogen receptor alpha (ER-alpha) signaling pathway using the BG1 cell line (AID 743080; calls by dose curve;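 further: BG1 cells stimulated with 17beta-estradiol alongside compound; nearly all actives have a fitted effect of over 25% in size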; further: potency means the concentration at half of the fitted maximal effect)
# Method in brief: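 Luminescence from a 4×ERE-luciferase reporter in BG1-Luc-4E2 cells served as read-out. Cells, pre-cultured 5 days in stripped-serum phenol-red-free medium, were exposed to compound with 17beta-estradiol co-stimulation for 21.5 h at 37 C.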
# [16] = qHTS assay for small molecule agonists of the antioxidant response element (ARE) signaling pathway (AID 743202; active means well fitted activation curve with a large enough effect in the signal ratio in the repeat runs, not every such curve was filed as active; inconclusive means weak or mixed curves, or effect the other way; inactive means no such curve, though single readings can be large or run the other way; the % refers to the signal ratio; further: potency means the concentration at half of the fitted maximal effect)
# Method in brief: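 Compounds delivered in DMSO to ARE-bla HepG2 cells (2,000 cells/well, pre-incubated 5 h) and left 16 h at 37 C. LiveBLAzer B/G FRET substrate then added for 2 h at RT before fluorescence reading.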
# [17] = qHTS assay for small molecule activators of the heat shock response signaling pathway (AID 743210; active means well fitted activation curve with a large enough effect in the signal ratio in the repeat runs, with a control signal flat, not every such curve was filed as active; inconclusive means weak or mixed curves; the % refers to the signal ratio;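 further: HeLa cells with beta-lactamase reporter driven by heat shock elements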)
# Method in brief: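 Reporter gene assay: HeLa cells stably bearing an HSE-bla construct, compound treatment 5 h at 37 C, LiveBLAzer substrate 2.5 h at RT, fluorescence intensity.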
# [18] = target: Peroxisome proliferator-activated receptor gamma (Homo sapiens) (UniProt P37231); assay: qHTS assay to identify small molecule antagonists of the peroxisome proliferator-activated receptor gamma (PPARg) signaling pathway (AID 743191; calls by dose curve; further: nearly all actives have a fitted effect of over 30% in size)
# Method in brief: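 GeneBLAzer PPARg UAS-bla HEK293H cells carrying a UAS-driven beta-lactamase reporter were plated at 3000 cells/well, preincubated 5 h at 37C, then given compound for 17 h at 37C; LiveBLAzer B/G FRET substrate was read after 1 h at room temperature.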
# [19] = target: Estrogen receptor (Homo sapiens) (UniProt P03372); assay: qHTS assay to identify small molecule antagonists of the estrogen receptor alpha (ER-alpha) signaling pathway (AID 743069; active means well fitted curve in the direction sought with a large enough effect in the signal ratio in the repeat runs, not every such curve was filed as active; inconclusive means weak or mixed curves, or effect the other way; inactive means no such curve, though single readings can be large or run the other way; the % refers to the signal ratio)
# Method in brief: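 Estradiol-stimulated ER-alpha-UAS-bla HEK293 cells, 18 hr compound exposure at 37C. LiveBLAzer B/G substrate, 2 hr RT, fluorescence read.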
smiles,measurement,setting,value
O=C(Nc1ccc(F)cc1F)c1cccnc1Oc1cccc(C(F)(F)F)c1,Potency,[1],inactive
same,Potency,[2],inactive
same,Potency,[3],inactive
same,Potency,[4],inactive
same,Potency,[5],inactive
same,Potency,Aromatase (Homo sapiens),inactive
same,Potency,[6],inactive
same,Potency,[7],inactive
same,Potency,[8],inactive
same,Potency,[9],inactive
same,Potency,[10],inactive
same,Potency,[11],inactive
Oc1cc(Cl)c(Cl)c(Cl)c1Cl,Potency,[1],29.9 µM (active)
same,Potency,[2],15 µM (active)
same,Potency,[3],inactive
same,Potency,[12],inactive
same,Potency,[5],inactive
same,Potency,[13],11.9 µM (active)
same,Potency,[7],inactive
same,Potency,[11],13.5 µM (active)
Cc1cc2c3c(c1)C(c1ccccc1)=N[C@@H](NC(=O)c1ccncc1)C(=O)N3CC2,Potency,[1],inactive
same,Potency,[2],24.3 µM (active)
same,Potency,[3],inactive
same,Potency,[12],inactive
same,Potency,[14],inactive
same,Potency,[15],inactive
same,Potency,Aromatase (Homo sapiens),inactive
same,Potency,[6],inactive
same,Potency,[13],inactive
same,Potency,[7],inactive
same,Potency,[9],inactive
same,Potency,[16],inactive
same,Potency,[10],inactive
same,Potency,[11],inactive
same,Potency,[17],inactive
N#Cc1c[nH]cc1-c1cccc2c1OC(F)(F)O2,Potency,[1],27.3 µM (active)
same,Potency,[2],12.2 µM (active)
same,Potency,[4],inactive
same,Potency,[12],17.4 µM [inconclusive] (active)
same,Potency,[14],inactive
same,Potency,[15],48.6 µM (active)
same,Potency,[5],inactive
same,Potency,Aromatase (Homo sapiens),27.3 µM (active)
same,Potency,[6],inactive
same,Potency,[7],inactive
same,Potency,[9],inactive
same,Potency,[16],inactive
same,Potency,[10],inactive
same,Potency,[11],inactive
same,Potency,[17],inactive
CC(C)C(Br)C(=O)NC(N)=O (centres undefined),Potency,[1],inactive
same,Potency,[2],inactive
same,Potency,[3],inactive
same,Potency,[12],inactive
same,Potency,[14],inactive
same,Potency,[15],inactive
same,Potency,[5],inactive
same,Potency,Aromatase (Homo sapiens),inactive
same,Potency,[6],inactive
same,Potency,[13],inactive
same,Potency,[7],inactive
same,Potency,[8],inactive
same,Potency,[9],inactive
same,Potency,[10],inactive
same,Potency,[11],inactive
same,Potency,[17],inactive
O=C1C2(Cl)C3(Cl)C4(Cl)C(Cl)(Cl)C5(Cl)C3(Cl)C1(Cl)C5(Cl)C24Cl (centres undefined),Potency,[1],9.53 µM (active) and 13.1 µM (active)
same,Potency,[2],9.53 µM (active) and 11.7 µM (active)
same,Potency,[3],inactive
same,Potency,[4],54 µM (active)
same,Potency,[5],inactive
same,Potency,Aromatase (Homo sapiens),26.9 µM (active) and 52.2 µM (active)
same,Potency,[6],26.9 µM (active) and 52.2 µM (active)
same,Potency,[13],inactive
same,Potency,[9],38.3 µM (active)
same,Potency,[10],67.5 µM (active) and 58.5 µM (active)
same,Potency,[11],48.2 µM (active)
C1=CCC=C1,Potency,[1],inactive
same,Potency,[2],inactive
same,Potency,[3],inactive
same,Potency,[4],inactive
same,Potency,[5],inactive
same,Potency,[6],inactive
same,Potency,[7],inactive
same,Potency,[9],inactive
same,Potency,[16],inactive
same,Potency,[10],inactive
same,Potency,[11],inactive
CCOC(=O)CCN(SN(C)C(=O)Oc1cccc2c1OC(C)(C)C2)C(C)C,Potency,[1],inactive
same,Potency,[2],inactive
same,Potency,[4],inactive
same,Potency,[12],inactive
same,Potency,[14],inactive
same,Potency,[15],inactive
same,Potency,[5],inactive
same,Potency,Aromatase (Homo sapiens),inactive
same,Potency,[6],inactive
same,Potency,[13],inactive
same,Potency,[7],inactive
same,Potency,[9],inactive
same,Potency,[16],inactive
same,Potency,[10],inactive
same,Potency,[11],inactive
CCC(C)Br (centres undefined),Potency,[1],inactive
same,Potency,[2],inactive
same,Potency,[3],inactive
same,Potency,[4],inactive
same,Potency,[5],inactive
same,Potency,Aromatase (Homo sapiens),inactive
same,Potency,[6],inactive
same,Potency,[13],inactive
same,Potency,[8],inactive
same,Potency,[18],inactive
same,Potency,[9],inactive
same,Potency,[16],inactive
same,Potency,[10],inactive
same,Potency,[17],inactive
O=S(=O)(O)F,Potency,[1],inactive
same,Potency,[2],inactive
same,Potency,[3],inactive
same,Potency,[12],inactive
same,Potency,[14],inactive
same,Potency,[15],inactive
same,Potency,[5],inactive
same,Potency,Aromatase (Homo sapiens),inactive
same,Potency,[6],inactive
same,Potency,[13],inactive
same,Potency,[7],inactive
same,Potency,[8],inactive
same,Potency,[18],inactive
same,Potency,[16],inactive
same,Potency,[10],inactive
same,Potency,[11],inactive
same,Potency,[17],inactive
O=S1OCC2C(CO1)C1(Cl)C(Cl)=C(Cl)C2(Cl)C1(Cl)Cl (centres undefined),Potency,[1],61.2 µM (active) and 54.4 µM (active)
same,Potency,[2],61.2 µM (active) and 61.1 µM (active)
same,Potency,[4],inactive
same,Potency,[12],43.7 µM [inconclusive] (active) and inactive
same,Potency,[14],1.94 µM (active)
same,Potency,[15],61.2 µM (active) and 61.1 µM (active)
same,Potency,[5],inactive
same,Potency,Aromatase (Homo sapiens),27.3 µM (active)
same,Potency,[6],48.6 µM (active)
same,Potency,[13],inactive
same,Potency,[7],inactive
same,Potency,[10],54.4 µM (active)
same,Potency,[11],24.5 µM (active)
COc1ccc2c(c1OC)C(=O)O[C@@H]2[C@H]1c2cc3c(cc2CCN1C)OCO3,Potency,[1],6.79 µM (active)
same,Potency,[2],inactive
same,Potency,[3],inactive
same,Potency,[4],inactive
same,Potency,Aromatase (Homo sapiens),inactive
same,Potency,[6],2.15 µM (active)
same,Potency,[13],inactive
same,Potency,[8],inactive
same,Potency,[18],inactive
same,Potency,[16],inactive
same,Potency,[10],inactive
same,Potency,[11],inactive
same,Potency,[17],inactive
CC1=C2C[C@H]3[C@@H](CC=C4C[C@@H](O)CC[C@@]43C)[C@@H]2CC[C@]12O[C@@H]1C[C@H](C)CN[C@H]1[C@H]2C,Potency,[1],inactive
same,Potency,[3],inactive
same,Potency,[19],inactive
same,Potency,[4],inactive
same,Potency,[12],inactive
same,Potency,[14],inactive
same,Potency,[15],inactive
same,Potency,Aromatase (Homo sapiens),inactive
same,Potency,[13],inactive
same,Potency,[8],inactive
same,Potency,[9],inactive
same,Potency,[10],inactive
same,Potency,[11],inactive
same,Potency,[17],inactive
O=[N+]([O-])c1cccc2cccc([N+](=O)[O-])c12,Potency,[1],inactive
same,Potency,[3],inactive
same,Potency,[4],inactive
same,Potency,[5],inactive
same,Potency,[6],inactive
same,Potency,[7],inactive
same,Potency,[9],inactive
same,Potency,[16],9.73 µM (active)
same,Potency,[10],inactive
same,Potency,[11],inactive
CCC[CH2][Sn]([CH2]CCC)([CH2]CCC)[O][Sn]([CH2]CCC)([CH2]CCC)[CH2]CCC,"activity change, negative = cytotoxic",[1],15.8% [at 8.44 µM] (inactive)
same,"activity, negative = inhibition",[2],7.29% [at 8.44 µM] (inactive)
same,Potency,[4],0.852 µM (active)
same,Potency,Aromatase (Homo sapiens),2.67 µM (active)
same,Potency,[6],2.12 µM (active)
same,activation,[13],-11.8% [at 8.47 µM] (inactive)
same,Potency,[7],2.67 µM (active)
same,Potency,[9],0.427 µM (active)
same,Potency,[10],0.238 µM (active)
same,Potency,[11],0.38 µM (active)
